The structures appear in SMILES notation. Values without a mark were called inactive. Results filed as inconclusive are left out. The source made the active and inactive calls. The call rests on the fitted dose curve; in most records, active means well fitted curve in the direction sought with a large enough effect in the repeat runs; inconclusive means weak or mixed curves; inactive means no such curve, though single readings can be large; an effect the other way counts as inactive or inconclusive. Where a SMILES comes first, the peptide text is derived from it.

The nature of test [1]: qHTS RealTime-Glo MT Cell Viability Assay in HEK293 cells - 32 hour (AID 1224868). Further: top concentration of the series differs between compounds; nearly all actives have a fitted effect of over 50% in size. The method, boiled down: (§1)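 Nonlytic real-time viability readout: viable cells convert prosubstrate to NanoLuc substrate, giving luminescence proportional to live cell number. HEK293, 600 cells/well, compound added after 5 h, continuous culture at 37 C.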
(In general: Quantitative high-throughput screening tests each substance at several concentrations.)

Test [2] can be described thus: A CellTox Green Cytotoxicity Assay to monitor cytotoxicity in HEK293 cells - 0 hour (AID 1224869). Further: nearly all actives have a fitted effect of over 50% in size. The method, boiled down: (§2)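 HEK293 cells premixed with CellTox Green dye were seeded at 600 cells/well and left 5 h at 37 C/5% CO2 before pin transfer of 23 nL compound in DMSO. Fluorescence from dye bound to dead-cell DNA was read during 40 h treatment.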
Test [3] can be described thus: A CellTox Green Cytotoxicity Assay to monitor cytotoxicity in HEK293 cells - 40 hour (AID 1224871). Further: nearly all actives have a fitted effect of over 45% in size. The method, boiled down:
as §2

Test [4] can be described thus: qHTS RealTime-Glo MT Cell Viability Assay in HEK293 cells - 16 hour (AID 1224872). Further: top concentration of the series differs between compounds; nearly all actives have a fitted effect of over 50% in size. The method, boiled down:
as §1

Test [5] is described as follows: qHTS RealTime-Glo MT Cell Viability Assay in HEK293 cells - 40 hour (AID 1224874). Further: nearly all actives have a fitted effect of over 50% in size. The following applies: RealTime-Glo luminescence; max response: stronger effect = lower value. The method, boiled down: (§3)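 HEK293 cells mixed with RealTime-Glo reagents (NanoLuc plus cell-permeant prosubstrate) at 600 cells/well, preincubated 5 h at 37 C/5% CO2, then given 23 nL compound in DMSO. Nonlytic luminescence from viable cells was read at 0, 8, 16, 24, 32 and 40 h.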

Test [6] in a line: A CellTox Green Cytotoxicity Assay to monitor cytotoxicity in HepG2 cells - 16 hour (AID 1224876). Further: nearly all actives have a fitted effect of over 45% in size. The method, boiled down:
(§4)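 HepG2 cells were seeded together with the CellTox Green dye at 600 cells/well, left 5 h at 37 C/5% CO2, then given compounds in DMSO. Fluorescence from dye bound to dead-cell DNA was read repeatedly over 40 h of treatment at 37 C.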

Test [7] is described as follows: qHTS RealTime-Glo MT Cell Viability Assay in HepG2 cells - 32 hour (AID 1224877). Further: nearly all actives have a fitted effect of over 55% in size. The method, boiled down: (§5)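 Luminescence read-out: viable HepG2 cells reduce a prosubstrate to a NanoLuc substrate, giving a signal proportional to live cell number. Reads taken at 0, 8, 16, 24, 32 and 40 h of compound exposure at 37 C.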
Test [8] is described as follows: A CellTox Green Cytotoxicity Assay to monitor cytotoxicity in HepG2 cells - 24 hour (AID 1224878). Further: nearly all actives have a fitted effect of over 45% in size. Further: potency means the concentration at half of the fitted maximal effect. The method, boiled down: as §4
Test [9] can be described thus: A CellTox Green Cytotoxicity Assay to monitor cytotoxicity in HepG2 cells - 40 hour (AID 1224879). Further: nearly all actives have a fitted effect of over 40% in size. Further: potency means the concentration at half of the fitted maximal effect. The method, boiled down: as §4
A short description of test [10]: qHTS RealTime-Glo MT Cell Viability Assay in HEK293 cells - 0 hour (AID 1224880). Further: top concentration of the series differs between compounds; nearly all actives have a fitted effect of over 45% in size. The method, boiled down:
as §3

The nature of test [11]: A CellTox Green Cytotoxicity Assay to monitor cytotoxicity in HEK293 cells - 32 hour (AID 1224881). Further: nearly all actives have a fitted effect of over 40% in size. The method, boiled down:
as §2

A short description of test [12]: A CellTox Green Cytotoxicity Assay to monitor cytotoxicity in HepG2 cells - 0 hour (AID 1224882). Further: nearly all actives have a fitted effect of over 35% in size. The method, boiled down:
as §4

A short description of test [13]: A CellTox Green Cytotoxicity Assay to monitor cytotoxicity in HepG2 cells - 32 hour (AID 1224883). Further: nearly all actives have a fitted effect of over 50% in size. Further: potency means the concentration at half of the fitted maximal effect. The method, boiled down:
as §4

Test [14] can be described thus: A CellTox Green Cytotoxicity Assay to monitor cytotoxicity in HEK293 cells - 8 hour (AID 1224884). Further: nearly all actives have a fitted effect of over 35% in size. The method, boiled down:
as §2

The nature of test [15]: qHTS RealTime-Glo MT Cell Viability Assay in HepG2 cells - 16 hour (AID 1224885). Further: nearly all actives have a fitted effect of over 50% in size. The method, boiled down:
as §5

Test [16] can be described thus: qHTS RealTime-Glo MT Cell Viability Assay in HepG2 cells - 40 hour (AID 1224870). Further: nearly all actives have a fitted effect of over 50% in size. The method, boiled down:
(§6)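 HepG2 cells (600/well) mixed with RealTime-Glo MT reagent, settled 5 h at 37 C/5% CO2 before compound addition. Nonlytic NanoLuc luminescence from viable-cell prosubstrate reduction read repeatedly during 40 h treatment at 37 C.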

The nature of test [17]: qHTS RealTime-Glo MT Cell Viability Assay in HepG2 cells - 8 hour (AID 1224873). Further: nearly all actives have a fitted effect of over 55% in size. The method, boiled down:
as §6

A short description of test [18]: qHTS RealTime-Glo MT Cell Viability Assay in HepG2 cells - 24 hour (AID 1224867). Further: nearly all actives have a fitted effect of over 50% in size. The method, boiled down: as §5
Test [19] in a line: A CellTox Green Cytotoxicity Assay to monitor cytotoxicity in HEK293 cells - 24 hour (AID 1224875). The method, boiled down:
as §2
On the % scale 0 is the no-effect control and ±100 the full control effect.

For `Cc1ccnc(N)c1`, the Potency result in test [1], in test [2], in test [3], in [4], in [6] and in test [8] was “inactive” throughout. The Potency entry in test [9], in test [10], in test [11], in [12], in [13] and in test [14] was “inactive” in each case. In test [5], the max response was -4.39%. Also, the outcome in test [7] and in test [15] was inactive.

On to `CCN1CCCC1CN` (stereo unspecified), for which the Potency result in test [1], in [2], in [3], in test [4], in test [6] and in test [8] was “inactive” throughout. Further, the Potency result in [9], in test [10], in test [11], in test [12], in [13] and in test [14] was “inactive” in each case. Further, the call in test [16], in [17], in test [7] and in test [15] was inactive. The max response in test [5] is 9.62%.

As to `CC12CCC(C1)C(C)(C)C2O` (stereo unspecified), the result in [18], in [16], in test [17], in test [7] and in [15] was inactive. In addition, the Potency entry in test [4], in test [10] and in test [12] was “inactive” throughout. For the same molecule, the Potency in test [8], in test [9] and in [13] was 2190 nM (active) each time.

Take `Cc1cc(C)c(C(=O)O)c(C)c1`: the Potency entry in test [1], in [2], in [3], in test [4], in test [19] and in test [8] was “inactive” in each case. The Potency result in test [9], in test [10], in [11], in test [12], in test [13] and in [14] was “inactive” each time. The max response in test [5] is 1.4%. Besides, the molecule was called inactive in test [7] and in [15].

With `O/N=C/C=N/O`, the Potency entry in test [1], in test [2], in test [3], in test [4], in [19] and in test [6] was “inactive” in each case. The Potency entry in [8], in test [9], in test [10], in [11], in test [12] and in test [13] was “inactive” in each case. Moreover, the Potency result in [14] was “inactive”. For the same molecule, the result in test [17], in test [7] and in test [15] was inactive. In addition, in test [5], the max response was 0.715%.

In the case of `NCC1(Cc2noc(=O)[nH]2)CCCCC1`, the Potency entry in test [1], in test [2], in test [3], in test [4], in [19] and in test [6] was “inactive” each time. The Potency entry in test [8], in [9], in test [10], in [11], in test [12] and in [13] was “inactive” each time. For the same molecule, in test [14], the Potency result was “inactive”. Further, the molecule was classed as inactive in test [16], in test [17], in [7] and in test [15].

For `CC(=O)CCc1ccc(OC(C)=O)cc1`, the Potency entry in test [1], in test [2], in [3], in test [4], in [19] and in [6] was “inactive” in each case. For the same molecule, the Potency entry in test [8], in test [9], in test [10], in [11], in test [12] and in [13] was “inactive” throughout. The Potency entry in test [14] was “inactive”. In addition, the molecule was called inactive in test [16], in [17], in test [7] and in test [15]. The max response in test [5] was 2.75%.

With `CC(=O)N[C@@H](CO)C(=O)N[C@@H](CC(=O)O)C(=O)N[C@@H](CCCCN)C(=O)N1CCC[C@H]1C(=O)O` (Ac-SDKP-OH), the Potency result in test [1], in test [2], in test [4], in test [19], in test [6] and in [8] was “inactive” in each case. Further, the Potency result in test [9], in test [10], in [11], in test [13] and in [14] was “inactive” throughout. Further, the molecule was classed as inactive in [16], in test [17], in test [7] and in test [15]. For the same molecule, in test [5], the max response is 3.58%.

Turning to `Cc1ncc([N+](=O)[O-])n1CC(C)O` (stereo unspecified), the Potency result in test [1], in test [3], in test [4], in test [19], in test [8] and in [9] was “inactive” throughout. For the same molecule, the Potency entry in test [10], in test [11], in test [13] and in [14] was “inactive” in each case. Further, the outcome in test [16], in test [17], in test [7] and in test [15] was inactive. In [5], the max response was -2.46%.
